From PubChem BioAssay (NCI) come the findings set out here.

Assay [1] in a line: NCI Yeast Anticancer Drug Screen. Data for the rad50 strain (AID 155).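 Note: 0% = growth of vehicle-only cultures of the same strain.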 The note with it: S. cerevisiae rad50 strain growth inhibition, stronger effect = higher value. The gist of the method:
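Growth of the mutant yeast was measured after compound exposure and referenced to vehicle-treated cultures.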

The nature of assay [2]: NCI Yeast Anticancer Drug Screen. Data for the mec2-1 strain (AID 157). The note with it: S. cerevisiae mec2-1 strain, stronger effect = higher value. The gist of the method: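 Compounds were applied to mec2-1 yeast cells. Their growth was then compared with that of vehicle-treated cultures to give growth inhibition.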
Assay [3] in a line: NCI Yeast Anticancer Drug Screen. Data for the sgs1 mgt1 strain (AID 161).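 Note: 0% = growth of cultures given vehicle only.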 The note with it: S. cerevisiae sgs1 mgt1 strain, stronger effect = higher value. The gist of the method: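 Percent growth inhibition was derived by comparing compound-exposed mutant yeast with vehicle-exposed cultures. The strain carries alterations in DNA damage repair.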
Assay [4] is described as follows: NCI Yeast Anticancer Drug Screen. Data for the cln2 rad14 strain (AID 165).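 Note: 0% = growth equal to vehicle treated cultures.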 As to conditions: S. cerevisiae cln2 rad14 strain, stronger effect = higher value. The gist of the method: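 Strain: cln2 rad14 yeast, altered in cell cycle control and DNA damage repair. Read-out: growth inhibition vs vehicle.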
A short description of assay [5]: NCI Yeast Anticancer Drug Screen. Data for the bub3 strain (AID 167). As to conditions: S. cerevisiae bub3 mutant strain, stronger effect = higher value. The gist of the method:
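Whole-cell yeast assay. The mutant strain was incubated with compounds, and growth inhibition was determined by comparison with vehicle-treated cells.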

Assay [6] is described as follows: NCI Yeast Anticancer Drug Screen. Data for the mlh1 rad18 strain (AID 175). As to conditions: S. cerevisiae mlh1 rad18 strain growth inhibition, stronger effect = higher value. The gist of the method: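 A repair-deficient yeast strain is exposed to test compound, and growth is scored relative to vehicle-treated controls.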
Where [7] appears, read: at 5.0 µM (retest, dose inferred, filed as 0.5).
Setting [8] is: at 50.0 µM (retest, dose inferred, filed as 5.0).

SMILES strings stand for the structures. Compounds without any hit were thinned out: in the full panel of roughly 79,000, 15% have a hit. Values without a mark were called inactive. Activity calls are given as the source filed them. Cut-off read from the data, not from the text of the source: active = growth inhibition above about 70%; inactive = the rest.

As to `Cc1cnc(Sc2ncccc2[N+](=O)[O-])[nH]c1=O`, the growth inhibition in assay [1] (setting [7]) is 2%; in assay [1] (setting [8]), 7%; in assay [1] (at 50.0 µM) it was -7%; in assay [2] (setting [7]), -3%; in assay [2] (setting [8]), 21%; in assay [2] (at 50.0 µM) it was 43.1%. The growth inhibition in assay [3] (setting [7]) is 5%; in assay [3] (setting [8]) it was 14%; in assay [3] (at 50.0 µM) it was 29.1%; in assay [4] (setting [7]), -3%; in assay [4] (setting [8]), 2%; in assay [4] (at 50.0 µM) it was 26.1%. Moreover, the growth inhibition in assay [5] (setting [7]) was 6%; in assay [5] (setting [8]) it was 9%; in assay [5] (at 50.0 µM) it was -2.7%; in assay [6] (setting [7]), 0%; in assay [6] (setting [8]), 24%; in assay [6] (at 50.0 µM), 27.9%.

Turning to `CC1(C)C/C(=N/NC(N)=S)C(=NO)/C(=N\NC(N)=S)C1`, the growth inhibition was 6% in assay [1] (setting [7]); 60% in assay [1] (setting [8]); 75% (active) in assay [1] (at 50.0 µM); 2% in assay [2] (setting [7]); 40% in assay [2] (setting [8]); 62% in assay [2] (at 50.0 µM). Besides, the growth inhibition is 9% in assay [3] (setting [7]); 61% in assay [3] (setting [8]); 77.4% (active) in assay [3] (at 50.0 µM); -13% in assay [4] (setting [7]); 27% in assay [4] (setting [8]); 23.4% in assay [4] (at 50.0 µM). In addition, the growth inhibition was 0% in assay [5] (setting [7]); 34% in assay [5] (setting [8]); 76.8% (active) in assay [5] (at 50.0 µM); 2% in assay [6] (setting [7]); 59% in assay [6] (setting [8]); 74.5% (active) in assay [6] (at 50.0 µM).

As for `CN(C)C(N)=NC#N`, the growth inhibition in assay [1] (setting [7]) was 25%; in assay [1] (setting [8]) it was 47%; in assay [1] (at 50.0 µM) it was 73.2% (active); in assay [2] (setting [7]) it was 22%; in assay [2] (setting [8]), 86% (active); in assay [2] (at 50.0 µM), 75.7% (active). Moreover, the growth inhibition was 27% in assay [3] (setting [7]); 96% (active) in assay [3] (setting [8]); 51.2% in assay [3] (at 50.0 µM); 20% in assay [4] (setting [7]); 54% in assay [4] (setting [8]); 9.65% in assay [4] (at 50.0 µM). The growth inhibition in assay [5] (setting [7]) was 29%; in assay [5] (setting [8]) it was 95% (active); in assay [5] (at 50.0 µM), 65.2%; in assay [6] (setting [7]), 33%; in assay [6] (setting [8]), 71% (active); in assay [6] (at 50.0 µM), 67%.

For the molecule `CCOC(=O)Nc1cc2c(cn1)[nH]c1ccccc12`, the growth inhibition was -3% in assay [1] (setting [7]); 46% in assay [1] (setting [8]); -0.8% in assay [1] (at 50.0 µM); 7% in assay [2] (setting [7]); 72% (active) in assay [2] (setting [8]); -12.2% in assay [2] (at 50.0 µM). Moreover, the growth inhibition in assay [3] (setting [7]) is -1%; in assay [3] (setting [8]), 52%; in assay [3] (at 50.0 µM) it was 8.35%; in assay [4] (setting [7]) it was 1%; in assay [4] (setting [8]) it was 25%; in assay [4] (at 50.0 µM) it was -0.4%. Further, the growth inhibition was 2% in assay [5] (setting [7]); 38% in assay [5] (setting [8]); 3.25% in assay [5] (at 50.0 µM); 5% in assay [6] (setting [7]); 86% (active) in assay [6] (setting [8]); 5.3% in assay [6] (at 50.0 µM).

As to `CC(O)c1c2c(cc3c1CC1(C3)Cc3cc4c(c(C(C)O)c3C1)CCC4)CCC2` (stereo not given), the growth inhibition is -18% in assay [1] (setting [7]); 98% (active) in assay [1] (setting [8]); 71.1% (active) in assay [1] (at 50.0 µM); -6% in assay [2] (setting [7]); 97% (active) in assay [2] (setting [8]); 81.4% (active) in assay [2] (at 50.0 µM). The growth inhibition in assay [3] (setting [7]) was -34%; in assay [3] (setting [8]), 97% (active); in assay [3] (at 50.0 µM), 85.9% (active); in assay [4] (setting [7]), 1%; in assay [4] (setting [8]) it was 97% (active); in assay [4] (at 50.0 µM) it was 86.7% (active). Moreover, the growth inhibition in assay [5] (setting [7]) is -50%; in assay [5] (setting [8]) it was 97% (active); in assay [5] (at 50.0 µM) it was 87.2% (active); in assay [6] (setting [7]), -17%; in assay [6] (setting [8]), 97% (active); in assay [6] (at 50.0 µM), 88.3% (active).

As for `O=C(O)c1cccc2c1Oc1c(cccc1C(=O)O)S2`, the growth inhibition in assay [1] (setting [7]) is 3%; in assay [1] (setting [8]), 1%; in assay [1] (at 50.0 µM) it was 98.3% (active); in assay [2] (setting [7]), 0%; in assay [2] (setting [8]) it was 9%; in assay [2] (at 50.0 µM) it was 98.2% (active). Also, the growth inhibition in assay [3] (setting [7]) was 0%; in assay [3] (setting [8]), 3%; in assay [3] (at 50.0 µM) it was 98.3% (active); in assay [4] (setting [7]), 2%; in assay [4] (setting [8]), 6%; in assay [4] (at 50.0 µM), 98.2% (active). In addition, the growth inhibition in assay [5] (setting [7]) is 1%; in assay [5] (setting [8]), 1%; in assay [5] (at 50.0 µM), 98.8% (active); in assay [6] (setting [7]), 2%; in assay [6] (setting [8]), -2%; in assay [6] (at 50.0 µM), 98.5% (active).

Regarding `CC(C)C(=O)c1ccc2ccccc2c1O`, the growth inhibition in assay [1] (setting [7]) was -1%; in assay [1] (setting [8]), 1%; in assay [1] (at 50.0 µM), 21.4%; in assay [2] (setting [7]) it was 2%; in assay [2] (setting [8]) it was -1%; in assay [2] (at 50.0 µM) it was -9.8%. Moreover, the growth inhibition in assay [3] (setting [7]) is -13%; in assay [3] (setting [8]), -8%; in assay [3] (at 50.0 µM) it was 4.35%; in assay [4] (setting [7]), 3%; in assay [4] (setting [8]), 0%; in assay [4] (at 50.0 µM) it was 12.2%. Moreover, the growth inhibition was 5% in assay [5] (setting [7]); 6% in assay [5] (setting [8]); 0.5% in assay [5] (at 50.0 µM); -1% in assay [6] (setting [7]); 1% in assay [6] (setting [8]); 1.05% in assay [6] (at 50.0 µM).

Turning to `O=C(CC(=O)Nc1cccc(Cl)c1)NNCC(=O)Nc1nnc(-c2ccccc2)s1`, the growth inhibition in assay [1] (setting [7]) was 8%; in assay [1] (setting [8]), 98% (active); in assay [1] (at 50.0 µM) it was 8.5%; in assay [2] (setting [7]) it was 6%; in assay [2] (setting [8]) it was 99% (active); in assay [2] (at 50.0 µM), 8.05%. Besides, the growth inhibition in assay [3] (setting [7]) was 11%; in assay [3] (setting [8]), 99% (active); in assay [3] (at 50.0 µM), 0.65%; in assay [4] (setting [7]), 3%; in assay [4] (setting [8]) it was 98% (active); in assay [4] (at 50.0 µM), 51.1%. For the same molecule, the growth inhibition in assay [5] (setting [7]) was 7%; in assay [5] (setting [8]), 99% (active); in assay [5] (at 50.0 µM), -3.45%; in assay [6] (setting [7]) it was 3%; in assay [6] (setting [8]), 98% (active); in assay [6] (at 50.0 µM) it was 9.9%.

For the molecule `COc1ccc2c(c1)nc1ccc(Cl)cc1[n+]2C`, the growth inhibition was -6% in assay [1] (setting [7]); 61% in assay [1] (setting [8]); 82.2% (active) in assay [1] (at 50.0 µM); 2% in assay [2] (setting [7]); 64% in assay [2] (setting [8]); 84.1% (active) in assay [2] (at 50.0 µM). In addition, the growth inhibition is -2% in assay [3] (setting [7]); 55% in assay [3] (setting [8]); 82.2% (active) in assay [3] (at 50.0 µM); -7% in assay [4] (setting [7]); 52% in assay [4] (setting [8]); 83.1% (active) in assay [4] (at 50.0 µM). Besides, the growth inhibition is 7% in assay [5] (setting [7]); 70% (active) in assay [5] (setting [8]); 92.2% (active) in assay [5] (at 50.0 µM); 6% in assay [6] (setting [7]); 66% in assay [6] (setting [8]); 89% (active) in assay [6] (at 50.0 µM).

With `Cc1ccc(-n2c(CSc3ccc(Cl)cc3)nnc2SCc2nc3ccccc3[nH]2)cc1`, the growth inhibition is -22% in assay [1] (setting [7]); 8% in assay [1] (setting [8]); 46.9% in assay [1] (at 50.0 µM); -16% in assay [2] (setting [7]); -9% in assay [2] (setting [8]); 73.1% (active) in assay [2] (at 50.0 µM). The growth inhibition in assay [3] (setting [7]) is -28%; in assay [3] (setting [8]) it was 7%; in assay [3] (at 50.0 µM) it was 42.7%; in assay [4] (setting [7]) it was -4%; in assay [4] (setting [8]), 5%; in assay [4] (at 50.0 µM), 70.5% (active). The growth inhibition in assay [5] (setting [7]) is 1%; in assay [5] (setting [8]) it was -3%; in assay [5] (at 50.0 µM), 3.9%; in assay [6] (setting [7]), 2%; in assay [6] (setting [8]), -4%; in assay [6] (at 50.0 µM) it was 66.6%.
